# SARS PLpro yeast – SARS-CoV PLP inhibition in yeast | S. cerevisiae expressing SARS-CoV PLpro, growth rescue | Potency, µM (highest dose often 32.9 µM), inactives show at the highest dose activity, positive = growth rescue, usual class: activators | 330,000 tested, 0.19% active | AID 485353; calls by dose curve; also: potency is read from the fitted curve at half-maximal effect; 0% is about no effect; nearly all actives have a fitted effect of over 55% in size
# HCMV inh – blocks human cytomegalovirus replication; HFF cells, HCMV-luciferase reporter, 72 h; active compounds read low; activity change, negative = inhibition, % at 57.5 µM; 410,000 tested, 4.5% active; AID 1259415; in the data active = activity change below about -60%; inconclusive = no clear call, values can overlap the other calls; inactive = above about -39%; also: % is scaled to controls: 0 for no effect and ±100 for the full control effect
#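 Two-dose cell screen: HFF monolayers treated with compounds and infected with luciferase-expressing HCMV at 1 PFU/cell, 72 h at 37C, then lysed for luciferase measurement.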
# Sm TGR block – inhibitors of Schistosoma mansoni thioredoxin glutathione reductase; purified TGR, DTNB reduction, TNB absorbance 405 nm; Potency, µM (top dose mostly 114 µM), for inactives: at the highest dose activity change, negative = inhibition, usual class: inhibitors; 360,000 tested, 3% active; also: potency is read from the fitted curve at half-maximal effect; % is scaled to controls: 0 for no effect and ±100 for the full control effect; nearly all actives have a fitted effect of over 60% in size
#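 TGR 20 nM + NADPH 100 uM (dispensed conc.), cpd preinc 15 min RT; start with NADPH (500 uM addition) then DTNB (15 mM addition). Kinetic TNB absorbance, 405 nm filter. Four-parameter Hill fit across titration.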
# HCV inhibitor – inhibitors of hepatitis C virus infection | AID 651820 | Huh7.5.1 HCVcc-Cre infection, luciferase reporter, 44 h | Potency, µM (doses to about 41.8 µM), for inactives: top-dose activity change, negative = inhibition, hits mostly inhibitors | 340,000 tested, 3.4% active; also: potency is read from the fitted curve at half-maximal effect; % is scaled to controls: 0 for no effect and ±100 for the full control effect
#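 Compounds are dispensed onto cells plated 4 h earlier at 1,000 per well, with HCVcc-Cre virus (about 0.5 moi) added next. Following 44 h of culture, luminescent signal is measured for 15 sec after 15 min with substrate at room temperature.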
# Pf growth 96h – inhibits malaria parasite growth, 96 h | Potency, µM (series often up to 28.7 µM), inactives show at the top dose activity change, negative = inhibition, usual class: inhibitors | 320,000 tested, 6.9% active | P. falciparum luciferase reporter growth, 96 h | AID 504834; also: potency is read from the fitted curve at half-maximal effect; % is scaled to controls: 0 for no effect and ±100 for the full control effect
#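 96 h incubation, 37 C, 5% CO2, of luciferase-reporter P. falciparum-infected RBCs (2% hematocrit, 0.05% parasitemia final) with test compounds; endpoint luminescence.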
# Pf growth 48h – P. falciparum growth inhibition at 48 hours (one generation); Potency, µM (titrated, usually from 28.7 µM), for inactives: at the top dose activity change, negative = inhibition, most hits filed as inhibitors; 310,000 tested, 5.9% active; P. falciparum luciferase growth in erythrocytes, 48 h; also: potency is read from the fitted curve at half-maximal effect; % is scaled to controls: 0 for no effect and ±100 for the full control effect
#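 Firefly luciferase activity from engineered P. falciparum reports growth; inhibitors lower the luminescent signal. Cultures contained 2% hematocrit erythrocytes at 0.1% final parasitemia.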
# * marks the source's active call; other numbers are inactive results; ? = inconclusive; · = no result shown; [ ] = remark or other dose. Only some compounds are listed: those with a hit (about 15% of all), similar ones and a draw of the others. Unless noted, calls follow the shape of the dose curve; as a rule, active = well fitted curve in the direction sought with a large enough effect; inconclusive = small, poorly fitted or top-dose-only effect, or another doubt; inactive = no such curve, though single readings can be large; an effect the other way counts as inactive or inconclusive.
SMILES,SARS PLpro yeast,HCMV inh,Sm TGR block,HCV inhibitor,Pf growth 96h,Pf growth 48h
Cc1cccc(N(CC(=O)N(C)Cc2ccccc2)S(=O)(=O)c2ccccc2)c1C,·,-63.5*,8.7%,·,·,·
Cc1cc(=O)n2nc(N3CCCC(C(=O)NC4CCC(C)CC4)C3)sc2n1 (configuration not stated),-2.5%,-61.4*,3.5%,-0.8%,5.2%,?
c1cncc(Nc2nc(-c3ccncc3)cs2)c1,-2.2%,12.0,-1.3%,?,·,-7.6%
O=C(O)c1cccc(Cn2c(Cl)c(/C=N/NC(=O)c3ccccc3O)sc2=O)c1,-0.7%,-20.8,39.8µM*,13.2%,-3.5%,42.9%
CCOC(=O)[C@]12Cc3cc(N(C)C)ccc3[C@H]1N(Cc1ccccc1)C(=O)c1ccccc12,·,-26.1,·,11.2µM*,·,·
O=C1CN(C(=O)COc2ccc(Br)cc2)c2ccccc2N1,-1.1%,-27.6,15.1%,-13.6%,-24.6%,?
Fc1ccc(Nc2c(-c3ccccn3)nc3ccc(Cl)cn23)cc1,·,8.0,-6.1%,·,·,·
O=C1CCCC2=C1C(c1ccc(O)c(O)c1)c1c(ccc3ncccc13)N2 (configuration not stated),0.9%,-14.4,?,8.6%,-1.8%,-9.1%
COc1ccc(-c2nc(CS(=O)CC(=O)NCc3ccco3)c(C)o2)cc1OC (configuration not stated),1.4%,1.3,?,-19.5%,?,·
COc1ccccc1N1CCN(C(c2cccs2)C(C)NC(=O)c2cccs2)CC1 (configuration not stated),?,-19.1,-1.5%,-4.1%,?,?
Cc1ccc(N=C2SC(C(=O)NCCc3ccccc3)CC(=O)N2C)cc1C (configuration not stated),-0.5%,-28.1,-0.6%,-1.8%,-2.9%,-12.9%
O=C(Nc1ccccc1N1CCN(C(=O)c2ccc(Cl)cc2)CC1)c1ccc2c(c1)OCO2,-16.0%,-23.3,-6.9%,?,·,3.7µM*
COC(=O)C1=C(c2ccc(F)cc2OCc2ccccc2)C[C@@H]2CC[C@H]1N2C(=O)NCc1ccccc1Br,-0.3%,-17.7,-2.8%,?,1.31µM*,4.15µM*
COC(=O)c1ccccc1-n1cc2c(c1-c1cccc(C)c1)c(=O)n(C)c(=O)n2C,·,-10.6,-26.2%,·,·,·
CC1=C(C(=O)OCc2ccccc2)C(c2ccc3ccccc3c2)NC(=O)N1CCCC(=O)O (configuration not stated),-3.0%,-12.2,-9.4%,14.1%,68.2%,2.2%
Cc1occc1C(=O)NC1CCCN(Cc2ccc(Cl)cc2)C1 (configuration not stated),-3.3%,-35.3,-34.9%,?,29.0%,-6.5%
CN1CC(=O)N(CC(=O)N2N=C(c3ccc(Cl)cc3)CC2c2ccco2)C1=O (configuration not stated),1.4%,-4.7,22.4µM*,17.2%,0.0%,-21.9%
Cc1ccc(-c2noc(CCCC(=O)NC3CCCCC3)n2)cc1,1.1%,-77.0*,-9.5%,?,-0.3%,23.9%
CC(C)(C)C(=O)N1CCN(c2ccc(NC(=O)c3ccc4c(c3)OCCO4)cc2)CC1,-0.7%,-67.5*,-8.0%,10µM*,-22.0%,?
COc1ccc(C(=O)N2CCC(c3ccccc3)CC2)c(OC)c1OC,2.6%,60.3,2.1%,-2.4%,26.2%,-1.0%
CSc1ccc(S(=O)(=O)Nc2ccc3c(c2)OCCO3)cc1,16.1%,?,-13.6%,?,-9.8%,13.8%
CCOc1ccc(-c2nnn(CC(=O)Nc3cccc(OC)c3)n2)cc1OCC,-1.3%,26.8,7.5%,?,11.7µM*,-23.4%
CCOc1ccc(CC2NCCc3cc(OCC)c(OCC)cc32)cc1OCC (configuration not stated),-0.4%,-31.3,-33.6%,6.31µM*,?,11.7µM*
C=CCn1c2ccccc2c(=O)c2cc(C#Cc3ccccn3)ccc21,-1.7%,?,?,12.6µM*,2.08µM*,?
CN(C(=O)CSc1nc2ccc(NC(=O)c3ccc(F)cc3)cc2s1)c1ccccc1,·,-80.5*,-1.1%,·,·,·
SMILES,SARS PLpro yeast,HCMV inh,Sm TGR block,HCV inhibitor,Pf growth 96h,Pf growth 48h
CSCCC(NC(=O)c1ccccc1)C(=O)N1CCN(C(c2ccccc2)c2ccccc2)CC1 (configuration not stated),0.4%,-18.7,-28.0%,12.6µM*,1.85µM*,?
CCN1CCN(C(=O)COc2ccc3c(c2)C(=O)CC2(CCN(C(C)=O)CC2)O3)CC1,10.3%,3.4,-6.0%,-7.6%,8.28µM*,·
COc1ccc(NC(=O)Cn2cnc3ccc(S(=O)(=O)N4CCC(C)CC4)cc3c2=O)cc1Cl,·,-32.5,-1.8%,·,·,·
COC(=O)C1=C(c2ccc(F)cc2OCc2ccccc2)C[C@@H]2CC[C@H]1N2C(=O)NCc1ccccc1C(F)(F)F,3.3%,-22.6,-0.4%,-9.3%,?,5.22µM*
CCCC[N+]12CCC(CC1)C(Cc1ccccc1)C2 (configuration not stated),-0.1%,12.1,6.0%,-0.5%,?,?
COc1ccc(C2CC(C(F)(F)F)n3nc(C(N)=O)c(Cl)c3N2)cc1OC (configuration not stated),-2.0%,-2.2,-32.8%,-9.4%,·,13.7%
Cc1ccccc1C(=O)NC1CCN(Cc2nnnn2C2CCCC2)CC1,14.8%,-28.7,-2.8%,6.8%,6.57µM*,-8.9%
O=C(CSc1nc(=O)[nH]c2c1CCCC2)Nc1cc(C(F)(F)F)cc(C(F)(F)F)c1,·,-24.3,-10.6%,-25.7%,24.6%,4.5%
O=C(CC1SC(=Nc2ccc(O)cc2)NC1=O)Nc1ccccc1 (configuration not stated),0.5%,·,0.7%,-3.2%,-8.7%,41.6%
CCC(C)c1ccc2oc(-c3ccc(NC(=O)Cn4cnc5c(=O)n(C)c(=O)n(C)c54)cc3)nc2c1 (configuration not stated),-11.7%,-72.7*,4.1%,?,?,56.5%
CC(=O)NC(CC(=O)NC1CCCc2ccccc21)c1ccccc1 (configuration not stated),0.3%,?,-1.4%,0.1%,0.4%,-15.5%
COC(=O)c1ccc(NC(=O)CCC(=O)c2ccc(F)cc2)cc1,-1.2%,-17.1,0.6%,8.0%,22.0%,35.2%
COc1cc2c(cc1C1NC(=S)NC(C)=C1C(N)=O)CCCC2 (configuration not stated),1.7%,46.1,6.8%[57.1 µM],4.1%,36.0%,13.7%
C=CCn1nc(-c2ccccc2)cc1C(=O)OCC,·,-19.8,·,-4.2%,·,·

# Screening results (PubChem BioAssay)
